An excerpt weighted towards active compounds, which were near 0.92% of everything screened.
Mtb UGM inh – Mtb UDP-galactopyranose mutase inhibition | P9WIQ1 | purified UGM, fluorescence polarization probe displacement | inhibition, % at 10 µM | 320,000 tested, 0.06% active; in the data active = inhibition above about 10%, passing the limit was not always enough; inconclusive = no clear call, values can overlap the other calls
Mtb hypoxia rep – reduces hypoxia-regulated biosensor signal in M. tuberculosis; M. tuberculosis hypoxia-regulated fluorescent reporter, fluorescence; fluorescence inhibition, % (test concentration not listed); 300,000 tested, 0.1% active; AID 1159583; in the data active = fluorescence inhibition mostly above about 23%, no sharp cut-off; inactive = mostly below about 17%
RecA splice inh – inhibitors of M. tuberculosis RecA intein splicing. P9WHJ3. cell-free RecA intein splicing, fluorescence. inhibition, % (concentration not given with the values). 290,000 tested, 0.75% active. AID 2221; in the data active = inhibition above about 30%; inconclusive = no clear call, values can overlap the other calls;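 note: 0% = vehicle wells and 100% = reference inhibitor control wells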
Rv3671c protease – inhibits the M. tuberculosis serine protease Rv3671c | 320,000 tested, 0.048% active | inhibition, % at 5.96 µM | AID 2606; in the data active = inhibition above about 38%;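 note: extracellular domain of Rv3671c used as enzyme; 0% = enzyme with DMSO and 100% = no enzyme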
Target sequence (P9WHR9 whole entry, looked up, the tested form may be a part): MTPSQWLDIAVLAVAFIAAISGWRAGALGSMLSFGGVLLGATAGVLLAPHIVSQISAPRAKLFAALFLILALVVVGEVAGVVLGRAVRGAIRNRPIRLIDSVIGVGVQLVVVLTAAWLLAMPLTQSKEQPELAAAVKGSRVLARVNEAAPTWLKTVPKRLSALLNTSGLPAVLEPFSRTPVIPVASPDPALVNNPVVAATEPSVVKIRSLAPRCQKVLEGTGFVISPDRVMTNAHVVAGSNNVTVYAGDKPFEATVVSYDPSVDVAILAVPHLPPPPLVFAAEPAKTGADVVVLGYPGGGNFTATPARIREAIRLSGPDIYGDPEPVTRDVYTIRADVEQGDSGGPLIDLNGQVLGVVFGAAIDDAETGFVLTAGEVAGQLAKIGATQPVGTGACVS
Mtb betalactam – beta-lactam sensitization of Mtb H37Rv. M. tuberculosis H37Rv growth with meropenem, percent inhibition. inhibition, % at 25 µM. 330,000 tested, 0.27% active. AID 434955;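 note: growth measured after seven days incubation then overnight dye step; 0% = bacteria only wells and 100% = bacteria with antibiotic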
FadD28 binding – M. tuberculosis FadD28 bisubstrate binding inhibition | FadD28 bisubstrate probe binding, fluorescence polarization | inhibition, % at 12.5 µM | 360,000 tested, 0.22% active; in the data active = inhibition above about 8.5%, passing the limit was not always enough; inconclusive = no clear call, values can overlap the other calls
GFP chromo cs – counter-screen GFP chromophore formation inhibition | shares compounds with RecA splice inh | cell-free GFP chromophore formation, fluorescence | EC50, µM | 2,100 tested, 83% active | AID 434968
An asterisk follows results filed as active; ? = inconclusive; nt = no result given; ! = not active in a repeat. Unless noted, the rule behind the calls is not given here.

SMILES | Mtb UGM inh | Mtb hypoxia rep | RecA splice inh | Rv3671c protease | Mtb betalactam | FadD28 binding | GFP chromo cs
COc1ccc(C(CC(=O)c2ccc(C)cc2)C(C#N)C#N)cc1OC (stereo not drawn) | -1 | 9 | 54* | -11 | 7 | -1 | 30*
C/C(=N\NC(=S)NC(C)C)c1ccccc1 | 5 | nt | 0 | 0 | 92 | -2 | nt
CC(C)=C1C(=O)NN(c2ccc(F)c(Cl)c2)C1=O | 0 | 2 | -2 | 8 | 77 | ? | nt
CCCCCCCCC[n+]1cccc2c3ccccc3ccc21 | -2 | 7 | 1 | -12 | 91 | -6 | nt
O=c1[nH]c(Nc2ccccc2)cc2ccccc12 | -5 | nt | 64* | -139 | 2 | 1 | ?
Cc1c(N2C(=O)/C(=C/c3ccc(N(C)C)cc3)N(C)C2=S)c(=O)n(-c2ccccc2)n1C | nt | 40* | nt | nt | nt | 0 | nt
COC(=O)[C@@]12CCCN1[C@H](c1ccc(SC3CCCCC3)cc1)[C@H]1C(=O)N(C)C(=O)[C@H]12 | -4 | nt | nt | 10 | -9 | 0 | nt
COc1ccc(OC)c(S(=O)(=O)NCC(=O)NC2CCCCCC2)c1 | 2 | 4 | nt | 0 | -4 | nt | nt
COc1ccc(OC)c(C(c2c(C)[nH][nH]c2=O)c2c(C)[nH][nH]c2=O)c1 | 0 | 10 | 95* | -15 | 8 | -2 | 0.43*
N#CC(=Cc1ccc(O)c(O)c1)C(=O)NCCc1ccccc1 | nt | 4 | nt | nt | nt | nt | nt
Cc1ccc(SC(=O)c2c(C)noc2-c2cc(C)on2)cc1 | 1 | nt | 61* | 2 | -1 | 1 | 26*
O=C(O)c1ccc(C=NNc2cccc(C(F)(F)F)c2)cc1 | nt | 13 | nt | nt | nt | nt | nt
CCOC(=O)Cc1[nH]nc2c1C(c1ccoc1)C(C#N)=C(N)O2 (stereo not drawn) | 0 | -4 | 65* | -3 | 11 | 3 | 26*
CCN(CC)CCOc1ccc(/C(=C(/Cl)c2ccccc2)c2ccccc2)cc1 | -3 | nt | 32*! | 1 | 100 | -6 | 20*
Cc1[nH]nc2c1C1(CCN(C(=O)c3ccccc3)CC1)C(C#N)=C(N)O2 | -3 | 2 | 79* | 9 | -12 | 0 | 13*
N#CCCn1[nH]c(-c2ccccc2)cc1=O | 2 | 5 | 97* | -169 | 5 | -4 | 5.1*
COC(=O)Cc1[nH]nc2c1C1(CCSCC1)C(C#N)=C(N)O2 | 0 | 5 | 66* | 5 | 4 | -1 | 17*
CCOC(=O)c1c(CSC(=N)N)n(-c2ccc(Br)cc2)c2cc(Br)c(OC(C)=O)cc12 | nt | 6 | nt | nt | nt | -3 | nt
Cc1ccccc1C1C2=C(Nc3[nH]n(-c4ccccc4)c(=O)c31)c1ccccc1C2=O (stereo not drawn) | 2 | nt | nt | -8 | -2 | nt | nt
O=C(COC(=O)c1ccc([N+](=O)[O-])o1)NC1CCCCC1 | -2 | nt | nt | -8 | 88 | -2 | nt
CC(C)(C)c1cc(C(c2cccnc2)N2CCN(CCO)CC2)cc(C(C)(C)C)c1O (stereo not drawn) | -3 | 20 | 38* | 12 | 101 | -3 | 35*
Cc1[nH]n(-c2ccccc2)c(=O)c1C(c1ccc(C(=O)O)cc1)c1c(C)[nH]n(-c2ccccc2)c1=O | -2 | 1 | 96* | -183 | 6 | 0 | 1.2*
Cc1cccc(C2=NN(c3ccccc3)[C@@H](C(=O)N3CCOC3=O)[C@@H]2c2ccc(Cl)cc2)c1 | nt | 1 | nt | nt | nt | -3 | nt
O=c1c2ccccc2nc(-c2ccccc2Cl)n1-c1cccc(O)c1 | -6 | 0 | 0 | nt | 4 | -4 | nt
CC(C)[C@H](NC(=O)N1CCn2c1nc1ccccc12)C(=O)N[C@H](C(=O)O)c1ccccc1 | 1 | nt | 4 | 1 | 3 | -1 | nt
CCOC(=O)C1=C(C)OC(N)=C(C#N)C1c1cc(SCC)oc1C (stereo not drawn) | -1 | 2 | 1 | -9 | -6 | -4 | nt
COc1ccc(-c2nnc(Sc3nc4ccccc4o3)c3ccccc23)cc1 | 0 | 4 | 53* | -1 | -5 | -4 | 1.5*
COc1cccc(Nc2c([N+](=O)[O-])cncc2[N+](=O)[O-])c1 | 2 | 10 | 54* | 8 | 90 | -2 | 21*
Cc1[nH]nc2c1C(CCc1ccccc1)C(C#N)=C(N)O2 (stereo not drawn) | 0 | 2 | 70* | -4 | ? | -2 | 29*
O=C(/C=C/c1ccc(F)cc1)NCc1ccco1 | 1 | nt | 2 | 5 | 6 | 0 | nt

Compound activity deposited in PubChem by several laboratories.
